Many of the other results were omitted from the sample, so hits are more common in it than they were.
Dicer processing: blocks human Dicer maturation of pre-miR-21; z-score at 25 µM; Q9UPY3; hit rate 6% among 47,000; cat-ELCCA pre-miR-21 Dicer processing, chemiluminescence; hits give high values; in the data active means z-score above about 3, passing the limit was not always enough;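 further: higher signal means more uncleaved substrate so more Dicer inhibition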
Large screens that a line does not name were inactive.

COc1cc2c(cc1OC)C(C)N(S(C)(=O)=O)CC2 (stereo not given)	none
CCCC(=O)N1c2ccc(C)cc2C(=C2SC(C(=O)OC)=C(C(=O)OC)S2)C(=S)C1(C)C	none
CCOC(=O)C1=C(C)NC(C)=C(C(=O)OCC)C1c1ccc(OC)cc1Cl	none
C=C(C)c1cccc(C(C)(C)NC(=O)NCCc2ccc(S(N)(=O)=O)cc2)c1	Dicer processing 3.89
COc1c(Cl)cc(Cl)c(OC)c1C(=O)NC(=O)Nc1c(Cl)cc(Cl)cc1Cl	Dicer processing 3.2
Cc1ccc(NC(=O)NN2CC(=O)N(c3ccccc3F)CC2=O)cc1	Dicer processing 4.8
COc1ccc(OC2C(=O)N(Cc3ccc4c(c3)OCO4)C2c2cccs2)cc1 (stereo not given)	none
COc1ccc(C2/C(=C(\O)c3ccc(F)cc3)C(=O)C(=O)N2CCCN(C)C)cc1OC (stereo not given)	none
Cc1cc2n(n1)C(c1cccc(O)c1O)Nc1ccccc1-2 (stereo not given)	Dicer processing 21
O=c1c2cnn(-c3ccccc3)c2ncn1/N=C/c1ccc(OCc2ccccc2)cc1	none
Cc1ccc(C2CC(C(F)(F)F)n3nc(C(=O)N4CCCCC4)c(Cl)c3N2)cc1 (stereo not given)	none
CSC(=NCc1ccco1)Nc1ccc(C)cc1C	Dicer processing 4.1
CCOc1cc(C2C(C#N)=C(N)Oc3c2ccc2ccccc32)ccc1O (stereo not given)	Dicer processing 7.2
O=[N+]([O-])c1ccc2c3c(ccc(Br)c13)CC2	Dicer processing 3.3
Cc1ccc(S(=O)(=O)/C(C#N)=N/O)cc1	none
Cc1cc2nc(-c3ccc4ccccc4c3)cc(C(F)(F)F)n2n1	none
O=C(c1ccc(Cl)cc1)N1c2ccccc2OC1c1ccc2c(c1)OCO2 (stereo not given)	none
Cc1ccc(C)c(S(=O)(=O)N(C(=O)c2ccncc2)c2ccc3oc(=O)sc3c2)c1	none
Cn1c(-c2ccc3nc(-c4ccc(N)cc4)[nH]c3c2)nc2cc(N)ccc21	Dicer processing 5.7
Cc1ccc(Br)cc1[N+](=O)[O-]	none
N#CC(=Nc1ccc(F)cc1F)C1=C(O)c2ccccc2C1=O	none
COC(=O)c1ccc(C2Nc3c(C)cc(C)cc3-c3cc(C)nn32)cc1 (stereo not given)	none
O=C(Nc1cccc(Cl)c1)C1=CC(=O)N2CCCN=C2S1	none
c1ccc2c(c1)nc1n2CN(CCCN2CCOCC2)CN1CC1CCCO1 (stereo not given)	none
C=CCN1C(=O)C2(/C(=C(/O)c3ccc(OC)cc3)C(=O)C(=O)N2CCOC)c2ccccc21 (stereo not given)	none
Cc1c(C(=O)O)nnn1-c1ccccc1Oc1ccc(Cl)cc1Cl	none
O=C1c2ccccc2-c2cccc(C(=O)N3CCCCC3)c21	none
COc1cc(C2N3CC4(C)CN2CC(C)(C3)C4=O)ccc1O (stereo not given)	none
COC(=O)c1c(NC(=O)c2ccc(OC)c(OC)c2)sc2c1CCC2	none
NC(=O)CSc1nc2ccccc2n1CCO	none
O=C(O)CCSc1nc2ccccc2n1Cc1ccccc1	none
O=C(Nc1cccc(-c2nc3ccccc3o2)c1)c1ccc([N+](=O)[O-])o1	Dicer processing 3.5
CCOC(=O)c1[nH]c(C)c(C(C)=O)c1C	none
CCOc1cc(CNCCSc2nnnn2C)ccc1OC	none
Fc1ccccc1CN1CCN(C2CCN(Cc3ccccc3)CC2)CC1	none
O=C(Nc1c(C(=O)c2ccccc2)oc2ccccc12)c1cccs1	none
CCOC(=O)c1c(C)n(C)c2ccc(OCC(O)CNC3CCCCC3C)cc12 (stereo not given)	none
O=C(Nc1ccc(F)cc1F)c1cc(Cl)c(-n2cccc2)c(Cl)c1	none
O=C(Nc1ccc(F)cc1F)C(=S)NCc1cccs1	none
O=C(O)C1C2C=CC(C2)C1C(=O)NCc1ccccn1 (stereo not given)	none
CC(=O)NC12CC3CC(C1)CC(O[N+](=O)[O-])(C3)C2	none
CC1=C(C#N)C(c2ccc3c(c2)OCO3)C2=C(CC(c3ccccc3)CC2=O)N1 (stereo not given)	none
CCOC(=O)N/N=C(\C)c1ccc(C#N)cc1	none
COc1ccc2c(=O)c(Oc3ccccc3Br)coc2c1	Dicer processing 4.66
O=S(=O)(c1ccc(Cl)cc1)N1CCN(c2cccc(Cl)c2)CC1	Dicer processing 3.09
CC(C)NC(=O)C(=O)NCC1CCCO1 (stereo not given)	none
CN(C)N1C(=O)c2cccc3cccc(c23)C1=O	none
CCNC(=S)Nc1ccc(Cl)cc1Cl	none
Cc1ccc(/C(O)=C2/C(=O)C(=O)N(CC(C)O)C2c2ccc(O)cc2)cc1 (stereo not given)	none
COc1ccc(-n2c(-c3ccccc3)noc2=O)cc1Cl	none
CCOC(=O)c1cc(C(C)(C)C)n(-c2ccc(N3CCOCC3)cc2)c1C	none
NC(=O)c1nn2c(c1Br)NC(c1ccccc1)CC2C(F)(F)F (stereo not given)	Dicer processing 3.8
c1ccc2c(c1)nc(NCc1ccncc1)n2CCN1CCCCC1	none
Cc1ccc2c(c1)C(O)(CC(=O)c1ccc(Cl)cc1)C(=O)N2 (stereo not given)	none
CC(C#N)(Nc1ccccc1)c1ccncc1 (stereo not given)	Dicer processing 3.4
CCSc1nnc2c(n1)OC(CC)=Nc1ccccc1-2	none
c1ccc2c(c1)c1ccccc1n2CC1CS1 (stereo not given)	none
CC1(C)N=C(N)N=C(N)N1c1c(Cl)cccc1Cl	none
CCCCSc1nnc2c(n1)OC(CC)=Nc1ccccc1-2	none
CC(C)Oc1cc(O)c2c(=O)c(-c3ccc(O)cc3)coc2c1	none
O=C1N(CCCc2ccccc2)c2ccccc2C1(O)c1c[nH]c2ccccc12 (stereo not given)	none
COc1ccc(C2CC(c3cc(Cl)ccc3O)=NN2)cc1 (stereo not given)	Dicer processing 5.8
CCOC(=O)c1cc2ccccc2oc1=O	none
Cc1noc(/C=C/c2ccc(OCc3ccsc3C#N)cc2)c1[N+](=O)[O-]	none
COC(=O)c1sc(N2C(=O)C(O)=C(C(=O)c3cccs3)C2c2ccc(OC)cc2)nc1C (stereo not given)	none
Cc1cc(Cc2ccc(Cl)cc2)c(=O)[nH]n1	none
CCOc1ccc(/C(O)=C2/C(=O)C(=O)N(CCCN(C)C)C23C(=O)N(CC)c2ccccc23)cc1 (stereo not given)	none
O=C1C2C3c4ccccc4C(CO)(c4ccccc43)C2C(=O)N1c1ccc(F)cc1 (stereo not given)	Dicer processing 4.9
Cc1nnc2n1N=C(c1ccc(Br)cc1)CS2	none
Cn1c(=O)cc2c3c(c(NS(=O)(=O)c4ccc(Cl)cc4)ccc31)C(=O)c1ccccc1-2	none
Cc1ccc(NC(=S)NN(C)C)cc1C	none
O=C1c2oc3ccccc3c(=O)c2C(c2cccc(O)c2)N1c1nccs1 (stereo not given)	none
COc1cccc(NC(=O)Nc2c(-c3cccc(C(F)(F)F)c3)c(C(F)(F)F)nn2C)c1	none
COC(=O)c1ccc(Cl)cc1NC(=O)c1ccccc1Cl	none
CCN(CC)CCNc1ncnc2c1sc1nc(C)c3c(c12)CC(C)(C)OC3	none
COc1ccc(S(=O)(=O)N2CCCN(S(=O)(=O)c3ccc(OC)cc3)CC2)cc1	none
COc1ccc(C2/C(=C(\O)c3ccc(Cl)cc3)C(=O)C(=O)N2CCCN(C)C)cc1OC (stereo not given)	none
